This note sets out measurements from PubChem BioAssay AID2315 (National Center for Advancing Translational Sciences (NCATS), 2010).

The inhibition is the change of the read-out against control, counted positive when it falls.

In all, about 290,000 compounds went through this assay and about 27,000 (9.3%) were called active. No stated cut-off is given here; in the data, active means inhibition mostly above about 28% (no sharp cut-off); inactive means mostly below about 43%. The list comes from a sample in which actives are over-represented; it also holds similar structures and randomly drawn compounds.

The test can be described thus: A qHTS for Small Molecule Inhibitors of Shiga Toxin. Further: 0% is about no effect. The note with it: Vero cells, Shiga toxin protein synthesis inhibition reporter; at 38.7 µM, stronger effect = higher value.
With `Oc1cccc(/C=N/Nc2ccc(Cl)nn2)c1O`, the inhibition was 60.3% (active). Then `CCc1nccn1CCC(=O)N1CCCC(N2CCN(c3ccccc3F)CC2)C1` (stereo not drawn), with -3.27% (inactive); and `Cc1ccc(OCC(=O)Nc2ccc(-c3nnc(-c4ccco4)o3)cc2)cc1`, with 22.1% (active). For the compound `O=C(Nc1nnc(C2=COCCO2)o1)c1ccc([N+](=O)[O-])s1`, the inhibition was -3.51% (inactive). Then `COc1ccc(C2=NN(C(=O)CCC(=O)O)C(c3cccs3)C2)cc1OC` (stereo not drawn), with -6.96% (inactive). Then `O=C1CCN(CCc2ccccc2)CCN1CCOc1ccccc1`, with 7.81% (inactive); and `O=C(/C=C/c1ccc(Cl)c([N+](=O)[O-])c1)c1ccc(O)cc1`, with 10.6% (inactive); and `CSc1ncccc1C(=O)Nc1nc2ccc(F)cc2s1`, with 138% (active). Then `COc1cccc(OC)c1C(=O)N1CCN(Cc2cccnc2)CC1`, with 11.9% (inactive); and `CC(=O)N1CCN(c2ccccc2NC(=S)NC(=O)c2cc3ccccc3o2)CC1`, with -6.04% (inactive); and `Cc1nnc(OCC(=O)NCCC2=CCCCC2)c2ccccc12`, with -1.67% (inactive). Regarding `CC(=O)c1ccc(NC(=S)NC(=O)CC(C)C)cc1`, the inhibition is 26.8% (active).

Consider `O=C(c1ccc(S(=O)(=O)N2CCCC2)cc1)N1CCN(c2ccccc2F)CC1`, for which the inhibition is -13.1% (inactive). Then `CC(C(=O)NCC1CCCCC1)N(C)Cc1cccc(Cl)c1` (stereo not drawn), with 25.2% (inactive).

Consider `CCOC(=O)N1CCN(S(=O)(=O)N2CCCC(C(=O)NCCCN3CCC(C)CC3)C2)CC1` (stereo not drawn), for which the inhibition was -4.12% (inactive). With `Clc1ccccc1CSc1nnc(-c2ccco2)c(-c2ccco2)n1`, the inhibition is -3.95% (inactive).

For the compound `O=C(O)CN1c2cccc3cccc(c23)S1(=O)=O`, the inhibition is -1.09% (inactive). Take `C/C(=N\NC(=O)CNC(=O)C(c1ccccc1)c1ccccc1)c1ccc(C)cc1`: the inhibition was -1.4% (inactive). For the compound `Cc1sc2nc(SCCO)n(-c3ccccc3)c(=O)c2c1C`, the inhibition is -3.85% (inactive). Then `COc1cccc(Nc2nc(N)c([N+](=O)[O-])c(NCc3ccco3)n2)c1`, with 45.8% (inactive); and `CCn1cc(C(=O)NCC(=O)NC(C)(C)CO)c(=O)c2cc3c(cc21)OCO3`, with -1.71% (inactive); and `N#C/C(=C1/CCCN1)c1ccccn1`, with -5.25% (inactive).

In the case of `Fc1ccc(/C=N/n2c(COc3ccccc3)n[nH]c2=S)cc1`, the inhibition is -5.88% (inactive). In the case of `CN(Cc1ccccn1)Cc1nc(-c2ccc(Cl)cc2)no1`, the inhibition is 31.7% (inactive).

As for `OC(CNCCc1ccc(Cl)cc1Cl)COc1ccccc1` (stereo not drawn), the inhibition is 2.65% (inactive). Then `CCOC(=O)N1CCN(S(=O)(=O)c2ccc(-n3cnnn3)cc2)CC1`, with 5.66% (inactive); and `Cc1ccc(OCCOc2cccc(/C=N/NC(N)=O)c2)cc1`, with 56.6% (active); and `CCCOC(=O)c1[nH]c2c(c1C)C(=O)CC(c1cccs1)C2` (stereo not drawn), with -12.4% (inactive).

As for `Cc1cccc(NC(=O)c2nc[nH]c2C(=O)NCC(=O)OCc2ccccc2)c1`, the inhibition was -6.49% (inactive). Then `O=C(NC1CC1)c1ccc(-c2ccccc2)cc1`, with 97.2% (active); and `COc1ccccc1NC(=O)CCC(=O)OC(C)C(=O)c1ccccc1` (stereo not drawn), with -0.996% (inactive); and `CCOc1ccc(N(CC)S(=O)(=O)c2cccc3nsnc23)cc1`, with -2.2% (inactive). With `CC(C)CC(=O)c1c[nH]c(C(=O)NCc2ccccc2)c1`, the inhibition is -10% (inactive). Then `CNC(=O)C1CCN(S(=O)(=O)c2c(C)noc2/C=C/c2cccc(C)c2)CC1`, with -9.45% (inactive); and `CCc1ccc(C(=O)NC(=S)Nc2ccccc2N2CCOCC2)cc1`, with -5.58% (inactive). In the case of `COc1cccc(CNC(=O)c2cccnc2Sc2ccc(Cl)cc2)c1`, the inhibition was -40.4% (inactive).

Regarding `Cc1ccc(C(=O)NNC2=Nc3cc([N+](=O)[O-])ccc3OC2)cc1`, the inhibition is 40.3% (inactive). Regarding `Cc1ccc(Cn2c(C)nc3c(c2=O)c2nc4ccccc4nc2n3Cc2ccco2)cc1`, the inhibition is 12.7% (inactive). Then `COc1ccc(N2CCN(CCNC(=O)Nc3cc(Cl)ccc3Cl)CC2)cc1`, with 4.24% (inactive); and `O=C(CCl)NNc1nc(-c2ccccc2)c2cc(Cl)ccc2n1`, with -6.68% (inactive). Then `Cc1oc(-c2ccccc2F)nc1CS(=O)CC(=O)NCCN1CCCCC1C` (stereo not drawn), with -8.05% (inactive). On to `COc1ccc(/C=N/Nc2ccccc2C(=O)O)cc1`, for which the inhibition was 31.8% (active). Then `O=C(NC(=S)NC1CCS(=O)(=O)C1)c1cccc([N+](=O)[O-])c1` (stereo not drawn), with -10.3% (inactive); and `O=S(=O)(c1cccc(Cn2nnc(-c3ccc(F)cc3)n2)c1)N1CCOCC1`, with -6.53% (inactive); and `Cc1ccc(C(=O)NCCNS(=O)(=O)c2ccccc2)cc1`, with 1.8% (inactive). Then `O=C(Nc1ccc(Cl)cc1)Nc1nnc(/C=C/c2ccccc2)s1`, with -5.24% (inactive); and `O=C(/C=C\NCC(=O)c1ccccc1)c1ccccc1`, with 17.6% (inactive). Then `Cc1ccc(N=C2NC(=O)c3cccc([N+](=O)[O-])c32)cc1`, with 98.8% (active). Regarding `COc1ccc(/C=C/c2nnc(NC(=O)C(C)C)s2)cc1`, the inhibition was 42.3% (active). Then `O=C(O)c1ccccc1-c1ccccc1C(=O)Nc1cccc2ccccc12`, with -18.7% (inactive).

For `O=C(NC(=S)N1CCCCC1c1cccnc1)c1ccccc1` (stereo not drawn), the inhibition is 3.14% (inactive). Take `CCOC(=O)CSc1nnc(NC(=O)c2cccc(S(=O)(=O)N3CCCC3)c2)s1`: the inhibition was -15% (inactive).

As for `Cc1cccc(-c2noc(CCC(=O)NC3CCCC3)n2)c1`, the inhibition is 24.9% (inactive).

`CCCNC(=O)COc1coc(CN2CCN(Cc3ccccc3)CC2)cc1=O`: the inhibition is -16.7% (inactive). In the case of `COc1ccc(C2CC(c3cccs3)=NN2c2ccccc2)cc1` (stereo not drawn), the inhibition is 83% (active). Then `CCN1C(=O)c2cccc3c(S(=O)(=O)Nc4ccccc4O)ccc1c23`, with 34.3% (inactive).

`CCCc1cc(=O)n2[nH]c(C)c(-c3ccc(Cl)cc3)c2n1`: the inhibition was -5.47% (inactive). Then `Cc1ccc(-n2nc3cc(Cl)c(NC(=O)c4ccco4)cc3n2)cc1`, with 75.3% (active).

Regarding `S=C(Nc1ccc(Cl)cc1Cl)N1CCCC1`, the inhibition is 88.2% (active). Then `COc1ccc(C(=O)NC2CCN(C(=S)NCCc3ccccc3)CC2)cc1`, with 2.57% (inactive).

Regarding `CC(CN1CCC(n2nccc2NC(=O)C2CCCC2)CC1)c1ccccc1` (stereo not drawn), the inhibition is -13% (inactive). For `COc1cccc2cc(C(N)=O)/c(=N\NC(=O)c3ccccc3)oc12`, the inhibition is 97% (active). For the compound `O=C(NCc1ccccn1)c1cc(Br)ccc1Cl`, the inhibition is 29.6% (inactive). On to `CN1CCCC(OC(=O)COc2ccc(Br)cc2)C1` (stereo not drawn), for which the inhibition is -12% (inactive). Then `Cc1ccc(C2CC2C(=O)NN)cc1` (stereo not drawn), with -15.4% (inactive). Then `Cc1ccccc1OCC(=O)Nc1ccc(S(=O)(=O)N2CCOCC2)cc1`, with -7.1% (inactive); and `CC[C@]1(c2ccccc2OC)C(=O)N(C(=O)OC)N1C(=O)OC`, with 35.6% (active); and `O=C(NCc1ccco1)c1cc2sccc2n1Cc1ccc(F)cc1`, with 59.6% (inactive). `Cc1cccc(NC(=S)Nc2ccc3cn[nH]c3c2)c1`: the inhibition was -14.2% (inactive). Then `O=C(NNC(=S)NC1CC2CCC1C2)c1ccc(Cl)cc1` (stereo not drawn), with 12.4% (inactive). As to `S=C(Nc1ccc(Br)cc1)NC1CCN(Cc2ccccc2)CC1`, the inhibition was -5.49% (inactive). Then `Cn1c(SCC(=O)C(C)(C)C)nnc1-c1ccccn1`, with 51.8% (inactive); and `CC1CCN(C(=O)c2ccccc2NC(=O)Cc2ccccc2)CC1`, with 13.5% (inactive); and `COc1cc(CN2CCC(n3nccc3NC(=O)CCCc3ccccc3)CC2)ccc1O`, with 7.77% (inactive). Regarding `CCOc1ccccc1NC(=O)Cn1ncc2ccc([N+](=O)[O-])cc21`, the inhibition is -3.64% (inactive). On to `COC(=O)c1ccc(COC(=O)c2cnc(Cl)c(Cl)c2)cc1`, for which the inhibition is 87.3% (active). Consider `COc1ccc(C2=NN(c3ccccc3)C(c3cccs3)C2)cc1` (stereo not drawn), for which the inhibition is 3.11% (inactive).

On to `Cc1ccc(/C=N/NC(=O)c2cc3ccccc3cc2O)o1`, for which the inhibition is 51.6% (active). Then `COc1ccc(SCc2noc(C(=O)NCC3CCCO3)c2C(=O)O)cc1` (stereo not drawn), with -6.14% (inactive). Then `N#Cc1ccc(CSc2nnc3ccccn23)cc1`, with -7.41% (inactive); and `Oc1ccc(N=Nc2nccs2)c(O)c1`, with 58.3% (active).

For `O=[N+]([O-])c1cc(C(F)(F)F)ccc1NCCc1ccncc1`, the inhibition is 2.61% (inactive). Then `COc1cc(/C=C/C(=O)N2CCc3ccccc3C2)cc(OC)c1OC`, with -4.9% (inactive). Then `CCOc1ccc(NC(=O)C/C(C)=N/NC(=O)Cc2cccs2)cc1`, with 2.74% (inactive); and `Cc1nc2ccccc2cc1OCc1ccc(F)cc1`, with 29.8% (active). For the compound `CC(=O)c1cc(C#N)c(SCC(=O)Nc2nccs2)nc1C`, the inhibition is 65% (active). Then `CC(C)(C)c1ccc(/C=C/C(=O)NCCCn2ccnc2)cc1`, with -13.7% (inactive); and `COc1ccc(S(=O)(=O)NNC(=O)Nc2ccc(C)cc2)c(OC)c1`, with -5.98% (inactive). Take `COc1ccc(S(=O)(=O)N(C)CC(=O)NCCCN2CCOCC2)cc1Cl`: the inhibition was -12.5% (inactive). For `O=C(c1cccc(-n2cccc2)c1)N1CCN(S(=O)(=O)c2ccc(F)cc2)CC1`, the inhibition is -1.04% (inactive). In the case of `C=CCn1c(=NC(=O)c2ccc(S(=O)(=O)N3CCCC3)cc2)sc2cc(NC(C)=O)ccc21`, the inhibition is -8.21% (inactive). Then `CCOC(=O)C1(CCOc2ccccc2)CCN(C(=O)c2cncs2)CC1`, with -4.69% (inactive); and `CC(C)N(Cc1nc(-c2ccc3c(c2)OCO3)no1)CC1CCC(=O)N1` (stereo not drawn), with -4.06% (inactive); and `C/C(=N\Nc1nncc2ccccc12)c1ccc(Cl)c([N+](=O)[O-])c1`, with 59.8% (inactive). For `O=C(NCCCn1ccnc1)/C(=C\c1ccccc1F)NC(=O)c1ccccc1`, the inhibition was -7.27% (inactive). On to `O=C(NCc1cccc(CNC(=O)Nc2cccc(O)c2)c1)Nc1cccc(O)c1`, for which the inhibition was 17.1% (inactive). Then `O=C(/C=C/c1cccs1)c1cc(Cl)ccc1OC(=O)N1CCOCC1`, with 18.1% (inactive); and `C=CCn1c(=NC(=O)c2cccs2)sc2cc(NC(C)=O)ccc21`, with 47.4% (active).
